13 compounds from ChEMBL document CHEMBL1157539, “Thousands of chemical starting points for antimalarial lead identification” (Nature, 2010) can be followed below.

In the first assay the test system is Plasmodium falciparum. The assay can be described thus: GSK_TCMDC: Inhibition of Plasmodium falciparum Dd2 in whole red blood cells, using parasite LDH activity as an index of growth. Test compounds present at 2uM. The format is functional.
What is called Inhibition is how much of the control response was suppressed. The low end stands for a response near the control, the high end for a response far below the control. Consider `COc1ccc2ccccc2c1C=NN=c1cc(C)[nH]c2cc(C(F)(F)F)ccc12`, for which the Inhibition came to 4%.

On to `O=C(/C=C/c1ccc(Cl)c(Cl)c1)NCCCCCCN1CCN(C(=O)Nc2cc(Cl)nc(Cl)c2)CC1`, for which the Inhibition is given as 0%.

Turning to `O=C(/C=C/c1ccc(Cl)cc1)NCCCCCN1CCN(C(=O)C=Cc2ccc(Cl)c(Cl)c2)CC1.O=C(O)C(F)(F)F`, the Inhibition was determined as 0%.

In the next assay the test system is HepG2. In words: GSK_TCMDC: Percent inhibition of human HepG2 cell line. Test compounds present at 10uM. Format: functional.
Take `COc1cccc(-c2nc3c(N4CCN(c5ccncc5)CC4)cccc3n2CC2CCCCCN2)n1.O=C(O)C(F)(F)F` (stereo not drawn): the Inhibition was determined as 12%.

For `O=C(NCCCCN1CCC(c2ccc3c(c2OCc2ccccn2)CCCC3)CC1)c1ccc(NC(=O)c2ccc(Cl)cc2)cc1`, the Inhibition is given as 31%.

Compound `Cc1cc(N[C@@H](CC(C)C)C(=O)NC2CCCC2)nc(NCC2CCCCC2)n1.O=C(O)C(F)(F)F` showed an Inhibition of 8%.

Turning to `N=C(Nc1cccc(Cc2ccccc2)n1)Nc1ncccn1`, the Inhibition is reported as 51%.

Compound `CCCNCc1ccc(-c2ccc(CN(Cc3ccc4c(c3)OCO4)C(=O)Cc3cccnc3)cc2)nc1.O=C(O)C(F)(F)F` yielded an Inhibition of 16%.

As for `CS(=O)(=O)c1ccc(CNCc2ccc(-c3ccc(-c4nc5cc(C(F)(F)F)ccc5[nH]4)cc3)cc2)cc1.O=C(O)C(F)(F)F`, the Inhibition turned out to be 26%.

Compound `O=C1SC(S)=NC1=CNCCCCCCO` had an Inhibition of 7%.

Compound `CCN(CC)c1nc(Nc2cc(C)ccc2C)nc(Nc2ccccc2O)n1` had an Inhibition of 0%.

`CCOC(=O)c1ccc(NC(=O)N[C@@H](Cc2ccccc2)C(=O)NC2CCN(Cc3ccc(OCCCN(C)C)cc3)C2)cc1` (stereo partly drawn) gave an Inhibition of 5%.

`Cc1cc(C(=O)NC2CCN(CC3(c4ccccc4)CCCCC3)CC2)on1` returned an Inhibition of 0%.
